# From PubChem BioAssay (Tox21)
# “And” between values parts separate entries of the source, which are not always exact repeats. Identical values can stand only once. The source made the active and inactive calls. A call without a number means that no potency is given here. Calls come from the whole dose curve; as a rule, active = well fitted curve in the direction sought with a large enough effect in the repeat runs; inconclusive = weak or mixed curves; inactive = flat fitted curve, though single readings scatter.
# Assay: qHTS assay to test for compound auto fluorescence at 535 nm (green) in HEK293 cells (AID 720680)
# Conditions: green autofluorescence 485/535 nm; series mostly up to 91.3 µM
row,SMILES,outcome
1,O=C1CCCCCCCCCCC1,inactive
2,COCN(COC)c1nc(N(COC)COC)nc(N(COC)COC)n1,inactive
3,Cc1nnc(NS(=O)(=O)c2ccc(N)cc2)s1,inactive
4,C[n+]1ccn(CCO)c1,inactive
5,NC(N)=S,inactive
6,CCCCCCCCC(=O)O,inactive
7,OC1CCCCC1,inactive
8,Cc1ccc(C(C)C)cc1,inactive
9,CCn1cc(C(=O)O)c(=O)c2cc3c(cc21)OCO3,inactive
10,CC(=O)CC(=O)N(C)C,inactive
11,CCCCC(CC)COC(=O)c1ccc(C(=O)OCC(CC)CCCC)cc1 (centres undefined),inactive
12,Cc1cc(C)c(O)c(C)c1,inactive
13,CC(C)c1ccc(C(C)C)cc1,inactive
14,Oc1ccc(Cc2ccccc2O)cc1,inactive
15,OCC(O)CS (centres undefined),inactive
16,Cc1ccncc1,inactive

# Assay: qHTS assay to test for compound auto fluorescence at 460 nm (blue) in HEK293 cell free culture (AID 720681); note: potency is the fitted concentration of half-maximal effect
# Conditions: cell-free medium, autofluorescence 405/460 nm (blue); series mostly up to 91.3 µM
# Summary of the method: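 Compounds were added to cell-free DMEM with 10% FBS and fluorescence read directly. The blue channel used 405 nm excitation and 460 nm emission, with triamterene as the reference fluorophore.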
row,SMILES,Potency
1,CC(C)(C)NC[C@H](O)COc1nsnc1N1CCOCC1,inactive
2,Cc1ccc([N+](=O)[O-])cc1N,inactive
3,CC(C)=CCC/C(C)=C/C=O,inactive
4,O=C(NCC1CCCCN1)c1cc(OCC(F)(F)F)ccc1OCC(F)(F)F (centres undefined),inactive
5,CC1(C)[C@@H](O[C@H]2O[C@H](C(=O)O)[C@@H](O)[C@H](O)[C@H]2O[C@@H]2O[C@H](C(=O)O)[C@@H](O)[C@H](O)[C@H]2O)CC[C@]2(C)[C@H]3C(=O)C=C4[C@@H]5C[C@@](C)(C(=O)O)CC[C@]5(C)CC[C@@]4(C)[C@]3(C)CC[C@@H]12,inactive
6,C1CCCNCC1,inactive
7,COc1c2ccoc2cc2oc(=O)ccc12,inactive
8,CC(=O)Nc1ccc(CC(=O)O)cc1,inactive
9,CCCCCCC(=O)O,inactive
10,CC(=O)OC(C)(C)C1CC=C(C)CC1 (centres undefined),inactive
11,Cc1ccccc1C=O,inactive
12,NC(=O)NC(N)=O,inactive
13,Cc1cc(CC(=O)O)n(C)c1C(=O)c1ccc(Cl)cc1,inactive
14,C[Si](C)(C)N[Si](C)(C)C,inactive
15,COc1ccc2cc3[n+](cc2c1OC)CCc1cc2c(cc1-3)OCO2,inactive
16,Nc1nc(N)c2nc(-c3ccccc3)c(N)nc2n1,12.6 µM (active) and 39.8 µM (active)
17,Clc1cccc(Cl)c1NC1=NCCN1,inactive
18,O=C(O)C1=NN(c2ccc(S(=O)(=O)O)cc2)C(=O)C1,inactive
19,N[C@@H](Cc1cc(I)c(Oc2ccc(O)c(I)c2)c(I)c1)C(=O)O,inactive

row,SMILES,Potency
1,C=C(CC(=O)O)C(=O)O,inactive
2,Cc1ccccc1Cl,inactive
3,CCCCCCCCCCCCCC(=O)O,inactive
4,O=C1CCCCCCCCCCC1,inactive
5,COCN(COC)c1nc(N(COC)COC)nc(N(COC)COC)n1,inactive
6,Cc1nnc(NS(=O)(=O)c2ccc(N)cc2)s1,inactive
7,C[n+]1ccn(CCO)c1,inactive
8,NC(N)=S,inactive
9,CCCCCCCCC(=O)O,inactive
10,OC1CCCCC1,inactive
11,Cc1ccc(C(C)C)cc1,inactive
12,CCn1cc(C(=O)O)c(=O)c2cc3c(cc21)OCO3,inactive
13,CC(=O)CC(=O)N(C)C,inactive
14,CCCCC(CC)COC(=O)c1ccc(C(=O)OCC(CC)CCCC)cc1 (centres undefined),inactive
15,Cc1cc(C)c(O)c(C)c1,inactive
16,CC(C)c1ccc(C(C)C)cc1,inactive
17,Oc1ccc(Cc2ccccc2O)cc1,inactive
18,OCC(O)CS (centres undefined),inactive
19,Cc1ccncc1,inactive
